From PubChem
Sampled rows, rich in hits. Any-hit rate of the full collection: about 15%.
HCMV inh – blocks human cytomegalovirus replication; HFF cells, HCMV-luciferase reporter, 72 h; stronger effect = lower value; activity change, negative = inhibition, % at 57.5 µM; hit rate 4.5% among 410,000; AID 1259415; in the data active = activity change below about -60%; inconclusive = no clear call, values can overlap the other calls; inactive = above about -39%; also: % is scaled to controls: 0 for no effect and ±100 for the full control effect
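After 16 h attachment at 37C, HFF cells received test compound and HCMV-luciferase (1 PFU/cell); reporter luminescence read 72 h later, data normalized against buffer-only and known inhibitor Salinomycin.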
Sm TGR inh – S. mansoni TGR enzyme inhibition; purified TGR, DTNB reduction, TNB absorbance 405 nm; Q962Y6; Potency, µM (top dose mostly 114 µM), for the others: at the top dose activity change, negative = inhibition, usual class: inhibitors; hit rate 3% among 360,000; AID 485364; also: potency is read from the fitted curve at half-maximal effect; % is scaled to controls: 0 for no effect and ±100 for the full control effect; nearly all actives have a fitted effect of over 60% in size
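Kinetic colorimetric format: TGR-catalysed, NADPH-driven DTNB reduction monitored via TNB absorbance. Enzyme dispensed at 20 nM; compound exposure 15 min at room temperature before reaction start.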
SARS PLP yeast – SARS-CoV PLP inhibition in yeast; S. cerevisiae expressing SARS-CoV PLpro, growth rescue; Potency, µM (series often up to 32.9 µM), inactives show top-dose activity, positive = growth rescue, most hits filed as activators; hit rate 0.19% among 330,000; AID 485353; calls by dose curve; also: potency is read from the fitted curve at half-maximal effect; 0% is about no effect; nearly all actives have a fitted effect of over 55% in size
HCV inhibitor – blocks hepatitis C virus; hit rate 3.4% among 340,000; Huh7.5.1 HCVcc-Cre infection, luciferase reporter, 44 h; AID 651820; Potency, µM (top dose mostly 41.8 µM), inactives show at the highest dose activity change, negative = inhibition, hits mostly inhibitors; also: potency is read from the fitted curve at half-maximal effect; % is scaled to controls: 0 for no effect and ±100 for the full control effect
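1,000 cells/well; 4 h culture; + compound; + HCVcc-Cre (~0.5 moi); 44 h; luciferase substrate, RT 15 min; read 15 sec.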
Pf growth 96h – P. falciparum growth inhibition at 96 hour, primary screen for plastid delayed-death inhibitors; P. falciparum luciferase reporter growth, 96 h; Potency, µM (highest dose often 28.7 µM), for the others: top-dose activity change, negative = inhibition, most hits filed as inhibitors; hit rate 6.9% among 320,000; also: potency is read from the fitted curve at half-maximal effect; % is scaled to controls: 0 for no effect and ±100 for the full control effect
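P. falciparum expressing integrated firefly luciferase, in erythrocytes at 2% hematocrit, 0.05% parasitemia, incubated with compounds 96 h at 37 C, 5% CO2. Growth inhibition read as loss of luminescence; two-generation exposure targets delayed-death apicoplast inhibitors.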
Pf growth 48h – inhibits P. falciparum growth in the first generation, 48 h; AID 504832; hit rate 5.9% among 310,000; P. falciparum luciferase growth in erythrocytes, 48 h; Potency, µM (doses to about 28.7 µM), for inactives: at the highest dose activity change, negative = inhibition, hits mostly inhibitors; also: potency is read from the fitted curve at half-maximal effect; % is scaled to controls: 0 for no effect and ±100 for the full control effect
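A one-generation exposure of luciferase-tagged malaria parasites in RPMI 1640/Albumax erythrocyte culture, 37 C and 5% CO2. Inhibition is inferred from decreased luminescence after adding detection reagent.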
* = called active by the depositor; u = inconclusive; x = no result shown; + = active, no number; [ ] = another dose, or the depositor's remark. Unless noted, calls follow the shape of the dose curve; as a rule, active = well fitted curve in the direction sought with a large enough effect; inconclusive = small, poorly fitted or top-dose-only effect, or another doubt; inactive = no such curve, though single readings can be large; an effect the other way counts as inactive or inconclusive.

SMILES	HCMV inh	Sm TGR inh	SARS PLP yeast	HCV inhibitor	Pf growth 96h	Pf growth 48h
COc1ccnc(CSC(N)=Nc2ccc(F)cc2)c1	13.7	44.7µM*	-6.0%	-11.4%	18.0%	1.5%
COc1ccc(-c2c(C)nn3c(N4CCC(C(=O)NCCN(C)C)CC4)cc(C)nc23)cc1OC	34.4	-3.5%	0.7%	u	84.8%	10.4µM*
CCOC(=O)c1c(C)[nH]c(C)c1C(=O)CSc1nc2ccccc2c(=O)n1-c1ccc(C)cc1	-28.5	8.1%	5.9%	u	u	u
Cn1nnnc1Sc1ncnc2scc(-c3ccc([N+](=O)[O-])cc3)c12	-100.2*	u	-6.8%	x	3.7µM*	13.1µM*
CC1CC(NC(=O)c2c(O)nc3sccn3c2=O)CC(C)(C)C1 (stereo unspecified)	u	-2.6%	-0.5%	2.6%	u	13.1µM*
O=C(NCc1ccco1)c1ccc2c(c1)N(Cc1ccccc1)C(=O)c1ccccc1S2(=O)=O	-19.6	6.7%	x	x	x	x
O=C(c1sccc1Br)N1CCN(Cc2ccc3c(c2)OCO3)CC1	-63.2*	-3.8%	0.7%	u	16.4%	0.9%
COc1ccc(N/C(C)=C/C(=O)c2ccccc2)cc1	-11.0	-1.0%	1.6%	10µM*	11.7µM*	190.7%
COc1ccc(CNC(=O)CCc2c(C)c3ccc(OC)c(C)c3oc2=O)cc1OC	-16.3	5.8%	x	x	x	x
O=C(CSc1nnc(SCC(=O)c2ccco2)s1)c1ccco1	-1.0	39.8µM*	0.3%	0.5%	0.0%	-1.1%
Cn1nc(CC(=O)NC2CCCCC2)c2ccccc2c1=O	1.6	4.8%	8.7%	-2.0%	175.9%	-1.2%
Cc1nn2c(NCc3ccccn3)c3c(nc2c1-c1ccccc1)CCC3	-83.4*	25.1µM*	-3.5%	-66.6%	4.65µM*	u
Cc1cc(C)n2nc(C(=O)Nc3ccc(S(=O)(=O)N4CCCCC4)cc3)nc2n1	-23.2	-15.2%	0.2%	20.8%	x	u
Cc1cc(Nc2ccccc2Cl)c2ccccc2n1	-73.4*	x	x	u	x	x
CCCn1nc(NC(=O)c2ccco2)c2cc3cc(C)ccc3nc21	28.0	11.2µM*	-2.6%	12.6µM*	-29.5%	u
CCCOP(=O)(OCCC)c1c([N+](=O)[O-])cc(C(F)(F)F)cc1[N+](=O)[O-]	u	-11.2%	-7.4%	-19.2%	9.28µM*	x
COc1ccc(Nc2c3c(nc4ccccc24)CCC3)cc1Cl	-18.6	14.3%	x	x	x	x
CCCCCCOC(=O)C[N+](C)(C)CCOC1CC2CCC1(C)C2(C)C (stereo unspecified)	-18.9	-11.6%	-18.3%	3.2%	0.738µM*	1.65µM*
CCc1ccc(CNC(=O)C2CCCN(c3nn4cc(-c5ccc(F)cc5)nc4s3)C2)cc1 (stereo unspecified)	+	7.4%	x	x	x	x
Cn1ccnc1SCc1cc(=O)[nH]c2ccccc12	42.2	6.0%	2.1%	10.9%	-7.5%	20.1%
CC(C)(C)C(=O)N1CCC2CC1c1cc(Cl)ccc12 (stereo unspecified)	-27.2	x	x	-15.5%[8.37 µM]	x	x
O=C(CSc1oc(-c2ccco2)nc1S(=O)(=O)c1ccc(Br)cc1)c1ccccc1	-20.5	-14.1%	x	x	x	x
CCC(CC)C(=O)NCCc1cc2cc(C)c(C)cc2[nH]c1=O	-0.4	4.8%	3.2%	3.7%	3.7%	7.2%
Cc1ccc(S(=O)(=O)c2[nH]c(-c3ccccc3)nc2SCC(N)=O)cc1	-6.6	-13.1%	x	x	x	x
Cc1ccc(-c2cn3cccnc3n2)cc1NC(=O)Cc1ccccc1	14.4	u	x	x	x	x
SMILES	HCMV inh	Sm TGR inh	SARS PLP yeast	HCV inhibitor	Pf growth 96h	Pf growth 48h
COc1ccc(-c2nnc(SCc3cc(C)ccc3C)n2N)cc1	-35.5	2.4%	2.7%	-14.7%	1.0%	-17.0%
COc1ccccc1NS(=O)(=O)c1cc(NC(=O)C(C)NC(N)=O)ccc1N1CCCC1 (stereo unspecified)	0.0	-6.5%	2.9%	u	u	u
COc1ccc(/C=C/C(=O)NC2CCCCCCC2)cc1S(=O)(=O)N1CCOCC1	93.0	-4.1%	-3.2%	-26.5%	5.86µM*	u
N#CC1=C(N)OC2=C(CCC/C2=C/c2ccoc2)C1c1ccoc1 (stereo unspecified)	x	17.8µM*	-4.7%	4.0%	20.9%	25.7%
O=C(Nc1ccc(N2CCCC2)c(Cl)c1)c1ccc([N+](=O)[O-])o1	-89.2*	u	-24.4%	u	u	u
CCc1ccc2oc(C(=O)Nc3nc(-c4ccccc4)ns3)c(C)c2c1	83.7	2.8%	x	x	x	x
O=C1C2C3C=CC(CC3)C2C(=O)N1c1ccc(Br)cc1[N+](=O)[O-] (stereo unspecified)	-16.6	-10.9%	0.4%	7.0%	151.9%	-2.5%
Oc1ccc(C2=CSC3=NCCN23)cc1O	-7.3	0.0%	-0.3%	6.8%	36.6%	9.28µM*
Cn1c(=O)cc(C(=O)N/N=C/c2ccc(F)cc2)[nH]c1=O	39.4	2.8%	2.4%	13.1%	22.7%	8.9%
O=C(c1cc(COc2ccc(F)cc2Cl)on1)N1CCC(OCc2cccnc2)CC1	-67.9*	4.1%	-1.3%	-11.9%	107.8%	u
O=C(/C=C/c1cccc(Cl)c1)Nn1c(-c2cccs2)nc2ccccc2c1=O	u	-4.2%	-21.6%	-15.3%	2.08µM*	-0.7%
COc1ccc(-n2c(C)cc(-c3csc(N)n3)c2C)cc1	1.8	-3.3%	16.7%	u	u	13.1µM*
CCCCNC(=O)c1cnn2c(C)c(Cc3c(C)cc(C)cc3C)c(C)nc12	-21.2	1.8%	x	x	x	x
COc1ccc(OC)c(NC(=O)CC2C(=O)NCCN2C(=O)C(F)(F)F)c1 (stereo unspecified)	-0.3	5.1%	x	x	x	x
CCCc1c(CC)c(=N)c2ccccc2n1C	-86.7*	-2.9%	3.2%	-4.4%	1.9%	0.329µM*
COc1ccc(C2C(C#N)=C(N)Oc3cc(N)ccc32)cc1 (stereo unspecified)	-12.1	3.0%	1.6%	-2.8%	u	5.0%
COc1ccc2oc3cc(C)[n+]([O-])c(-c4ccc(C)cc4)c3c2c1	-92.9*	-2.2%	-2.0%	u	-21.2%	-20.2%
COc1cccc(Nc2nc(-c3ccccc3)c3cc(C)ccc3n2)c1	-36.2	14.4%	x	x	x	x
Cc1cccc(NC(=O)C2CCCN(S(=O)(=O)c3ccc4c(c3)oc(=O)n4C)C2)c1C (stereo unspecified)	14.1	-8.1%	x	x	x	x
C/C(=N\Nc1ccc(F)cc1F)c1ccccc1O	-68.9*	-12.5%	-5.4%	u	15.0%	25.7%
Cc1ccc(NC(=O)CN2CCOCC2)cc1S(=O)(=O)N1CCCCC1	40.9	x	u	14.9%	x	x
COc1ccccc1NNC(=O)c1cccnc1Oc1ccccc1	30.3	u	-0.7%	14.3%	-21.2%	1.8%
